Records with an inconclusive call do not appear. The source made the active and inactive calls. Rule for the calls: active = hit-call score of the fitted dose curve at least 0.9, where 1 is the maximum; inconclusive = response in the unintended direction; inactive = score below 0.9.

Sequence of Nuclear receptor subfamily 4 group A member 2 (Homo sapiens) (P43354 whole entry, looked up): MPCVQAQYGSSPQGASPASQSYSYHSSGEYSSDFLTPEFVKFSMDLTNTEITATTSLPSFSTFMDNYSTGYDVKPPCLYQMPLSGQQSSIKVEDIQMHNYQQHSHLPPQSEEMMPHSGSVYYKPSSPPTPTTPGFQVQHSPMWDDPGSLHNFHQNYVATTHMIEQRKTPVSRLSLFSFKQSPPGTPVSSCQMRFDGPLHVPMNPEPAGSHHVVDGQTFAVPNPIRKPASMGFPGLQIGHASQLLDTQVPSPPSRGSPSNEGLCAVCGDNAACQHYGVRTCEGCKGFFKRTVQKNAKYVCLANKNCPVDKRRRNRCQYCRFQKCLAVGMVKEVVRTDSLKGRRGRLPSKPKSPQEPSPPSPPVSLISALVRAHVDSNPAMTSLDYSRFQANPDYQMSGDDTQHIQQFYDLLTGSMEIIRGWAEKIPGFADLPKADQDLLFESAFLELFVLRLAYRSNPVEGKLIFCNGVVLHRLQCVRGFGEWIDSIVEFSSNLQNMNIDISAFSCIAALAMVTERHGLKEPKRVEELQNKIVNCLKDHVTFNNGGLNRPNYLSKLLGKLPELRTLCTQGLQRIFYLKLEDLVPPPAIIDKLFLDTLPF

This assay concerns the target Nuclear receptor subfamily 4 group A member 2 (Homo sapiens) (UniProt P43354). The assay can be described thus: ATG_NURR1_TRANS: Attagene TRANS-FACTORIAL HepG2 Assay for human Nuclear Receptor Related Protein 1 (NURR1) (AID 2282985). Particulars: HepG2 Attagene TRANS reporter, mRNA readout. How it is done: ATG_TRANS is a cell-based, multiplexed-readout assay that uses HepG2, a human liver cell line, with measurements taken at 24 hours after chemical dosing in a 24-well plate.ATG_NURR1_TRANS is one of 30 assay component(s) measured or calculated from the ATG_TRANS assay. It is designed to make measurements of mRNA induction, a form of inducible reporter, as detected with fluorescence intensity signals by Reverse transcription polymerase chain reaction (RT-PCR) and Capillary electrophoresis technology.Data from the assay component ATG_NURR1_TRANS was analyzed into 1 assay endpoint. This assay endpoint, ATG_NURR1_TRANS, was analyzed in the positive analysis fitting direction relative to DMSO as the negative control and baseline of activity. Using a type of inducible reporter, measures of mRNA for gain-of-signal activity can be used to understand the reporter gene at the transcription factor-level as they relate to the gene NR4A2. Furthermore, this assay endpoint can be referred to as a primary readout, because this assay has produced multiple assay endpoints where this one serves a reporter gene function. To generalize the intended target to other relatable targets, this assay endpoint is annotated to the nuclear receptor intended target family, where the subfamily is orphan.
Human liver HepG2 cells are transiently transfected with multiple reporter transcription units (MRTUs) in 6-well plates using FuGene 6 reagent (Roche; 3 ml FuGene/1 mg DNA). The MRTU constructs are regulated by a cis-regulating element (promoter). […] A major difference between the CIS and TRANS system is that in CIS activities of endogenous TFs are measured, whereas the TRANS assay evaluates changes in activities of exogenous, chimeric NR-Gal4 proteins. […] At the end of 24 hour incubation, total RNA was isolated using TriZol reagent (Invitrogen). The isolated RNA is then reverse-transcribed using oligo(dT) primer and Mo-MLV reverse transcriptase (Invitrogen) with DNAse I (Ambion) treatment for 30 min. The one-tenth of the produced cDNA was amplified by PCR using Taq DNA polymerase (Invitrogen) and two reporter sequence-specific primers. The PCR products were fluorescently labeled by primer extension with 6-arboxyfluorescein (6-FAM) 5'-labeled reporter sequence-specific primer (2 min at 95 C, 20 s at 68 C and 10 min at 72 C) and these products were digested with 5U of HpaI (New England Biolabs) for 2h at 37 C. The fragments were purified using Qiaquick PCR columns (Qiagen), analyzed on an ABI 3130xL genetic analyzer (Applied Biosystems) with peak positions identified by using a set of X-rhodamine (ROX)-labeled MapMarker1000 molecular weight standards (BioVentures). The raw capillary electrophoresis data was processed using Attagraph software (Attagene).
Regarding `O=c1[nH]c2ccccc2c(=O)o1`, the compound was called inactive.
Same read-out and setting: to `CC(=O)c1ccc(-c2ccccc2)cc1` belongs “inactive”.
Still for that read-out and setting: in the case of `ClC(Cl)(Cl)c1ccccc1` it was “inactive”; in that of `CCCCCCCc1ccc(O)cc1`, “inactive”.
The same measure, in the same setting: to `Nc1ccc(Sc2ccc(N)cc2)cc1` belongs “inactive”.
For `CC1=C(C(=O)Nc2ccccc2)S(=O)(=O)CCO1`, the call was inactive.
Still for that read-out and setting: in the case of `CC1(C)CN=C(NN=C(/C=C/c2ccc(C(F)(F)F)cc2)/C=C/c2ccc(C(F)(F)F)cc2)NC1` it was “inactive”.
The same measure, in the same setting: to `Clc1ccc(Oc2ccccc2)cc1` belongs “inactive”.
For the compound `CCCCOCCOP(=O)(OCCOCCCC)OCCOCCCC`, the call was inactive.
Same read-out and setting: to `Oc1ccc(I)cc1` belongs “inactive”.
In the case of `CCCCC(CC)COP(=O)(Oc1ccccc1)Oc1ccccc1` (stereo not given), the AC50 is 21.8 µM (active).
Consider `[N-]=[N+]=[N-]`, for which the compound was called inactive.
For `CCOc1ccc(C(C)(C)COCc2cccc(Oc3ccccc3)c2)cc1`, the compound was classed as inactive.
Still for that read-out and setting: in the case of `CC(C)(C)OOC(C)(C)C` it was “inactive”; in that of `N#Cc1cc([N+](=O)[O-])ccc1N`, “inactive”; in that of `CCN(CC)c1ccccc1`, “inactive”.
For `OCC(F)(F)OC(F)(F)C(F)(F)OC(F)(F)CO`, the compound was called inactive.
For `CCOP(=S)(OCC)SCn1nnc2ccccc2c1=O`, the AC50 was 100 µM (active).
As to `CCCN(CCC)c1c([N+](=O)[O-])cc(C(C)C)cc1[N+](=O)[O-]`, the compound was called inactive.
On the same count and under the same terms, in the case of `CC(O)C(F)(F)C(F)(F)F` (stereo not given) it was “inactive”.
Same read-out and setting: to `C=CC(=O)OCC(CC)(COC(=O)C=C)COC(=O)C=C` belongs “inactive”.
On the same count and under the same terms, in the case of `N#Cc1c(-c2ccc(Cl)cc2)[nH]c(C(F)(F)F)c1Br` it was “inactive”; in that of `ClC(Cl)=C(c1ccc(Cl)cc1)c1ccccc1Cl`, “inactive”; in that of `CCOP(=S)(OCC)SCSCC`, “inactive”.
As to `COP(=O)(CCC(=O)NCO)OC`, the result was inactive.
On the same count and under the same terms, to `O=S(=O)(F)C(F)(F)C(F)(F)C(F)(F)C(F)(F)C(F)(F)C(F)(F)C(F)(F)C(F)(F)F` belongs “inactive”; to `C/C(=N\NC(=O)Nc1cc(F)cc(F)c1)c1ncccc1C(=O)O`, “inactive”.
Still for that read-out and setting: in the case of `COP(=O)(O)OC` it was “inactive”; in that of `CCCCc1ccccc1`, “inactive”.
Still for that read-out and setting: to `OCC(F)(F)OC(F)(F)C(F)(F)OC(F)(F)C(F)(F)OC(F)(F)CO` belongs “inactive”; to `C=C(C)C(=O)OCC1CO1` (stereo not given), “inactive”; to `CC(Cl)(Cl)C(=O)O`, “inactive”.
For `Cc1ccc(N)cc1N`, the result was inactive.
On the same count and under the same terms, in the case of `Nc1cc2c3c(c1)C(c1ccccc1)=N[C@@H](NC(=O)c1cccnc1)C(=O)N3CC2` it was “inactive”; in that of `CSC(C)(C)C=NO`, “inactive”; in that of `CCOC(=O)c1ccccc1C(=O)OCC`, “inactive”.
For `O=P(Oc1ccccc1)(Oc1ccccc1)Oc1ccccc1`, the concentration at half-maximal activity (AC50) is 47.9 µM (active).
As for `O=C(O)C(F)(F)C(F)(F)C(=O)O`, the compound was called inactive.
For `N#C/C=C/c1ccccc1`, the outcome was inactive.
Turning to `Cc1ccc2c(c1N)C(=O)c1ccccc1C2=O`, the call was inactive.

A word on the AC50: it is the concentration giving half of the maximal activity seen.
